Compound activity: PubChem, National Center for Advancing Translational Sciences (NCATS)
Cruzain inh Det: cruzain (T. cruzi) inhibition with detergent; P25779; purified cruzain, Z-FR-AMC fluorescence, 0.01% Triton; Potency, µM, usual class: inhibitors; 0.43% of 200,000 active; AID 1478; note: nearly all actives have a fitted effect of over 40% in size
Target sequence (P25779 123-467 limits assumed): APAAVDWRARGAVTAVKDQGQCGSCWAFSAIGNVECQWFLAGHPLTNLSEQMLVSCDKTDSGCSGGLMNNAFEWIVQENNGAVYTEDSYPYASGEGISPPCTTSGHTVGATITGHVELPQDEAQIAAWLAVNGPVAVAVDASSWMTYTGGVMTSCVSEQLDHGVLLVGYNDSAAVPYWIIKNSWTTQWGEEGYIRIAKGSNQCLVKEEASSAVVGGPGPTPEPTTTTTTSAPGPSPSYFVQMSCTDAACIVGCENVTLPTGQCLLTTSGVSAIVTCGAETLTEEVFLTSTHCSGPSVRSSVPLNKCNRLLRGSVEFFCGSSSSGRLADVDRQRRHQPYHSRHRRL
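15 min RT preincubation of 1.5 nM cruzain with compound, then 2 uM Z-FR-AMC added; kinetic AMC fluorescence, 60 s delta. Triton X-100 0.01%, pH 5.5.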
Cruzain noTriton: cruzain (T. cruzi) inhibition without detergent; P25779; purified cruzain, Z-FR-AMC fluorescence, no detergent; Potency, µM, usual class: inhibitors; 2.3% of 200,000 active; note: nearly all actives have a fitted effect of over 40% in size
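Detergent-free condition (0.00005% Triton X-100) in acetate buffer pH 5.5 with DTT. 1.5 nM enzyme and compound were pre-mixed 15 min, then 2 uM Z-FR-AMC substrate added; reaction progress from fluorescence change between first and third reads (60 s).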
A number is an active result; 0 = inactive; ? = inconclusive. Rows were chosen to be rich in hits. Some 2.4% of all compounds tested hit in one or more screens of this group. Calls come from the whole dose curve; as a rule, active = well fitted curve in the direction sought with a large enough effect; inconclusive = small, poorly fitted or top-dose-only effect, or another doubt; inactive = no such curve, though single readings can be large; an effect the other way counts as inactive or inconclusive.

SMILES	Cruzain inh Det	Cruzain noTriton
CCCCOP(=O)(OCCCC)C(Nc1ccccc1)c1ccc2c(c1)OCO2 (stereo not given)	0	0
CCNc1ccc(C(=O)OCC(=O)NCc2ccc(C)cc2)cc1[N+](=O)[O-]	0	0
Nc1c(C(=O)Nc2ccc(F)c(F)c2)sc2nc(-c3ccncc3)ccc12	0	0
COc1ccc(/C=N/Nc2ccc(C(F)(F)F)cc2[N+](=O)[O-])cc1	0	0
Nc1c(C(=O)NC2CCCC2)sc2nc(-c3cccs3)ccc12	0	25.1µM
CC(C)(C)C(=O)c1sc2nc(-c3cccs3)cc(C(F)(F)F)c2c1N	0	0
C=C1CCC(O)C/C1=C\C=C1/CCCC2(C)C1CCC2C(C)CCCC(C)C (stereo not given)	0	?
N=C1[C@@H](O)[C@]2(I)c3ccccc3N3C(=N)[C@H](O)[C@@H]4c5ccccc5N1[C@@H]4[C@@H]32	0	0
Cc1c(Cl)cccc1NC(=O)c1cnc2sc(N3CCOCC3)nn2c1=O	0	0
CCOC(=O)c1sc2ccccc2c1S(=O)(=O)N1CCN(c2cccc(OC)c2)CC1	0	0
COc1ccc(-c2n[nH]c3c2C(c2ccc(O)cc2)N(c2ccc(Br)cc2)C3=O)cc1 (stereo not given)	0	?
CC1(C)C(=O)N(CC(=O)Nc2ccc(OC(F)(F)F)cc2)c2ccccc21	0	0
Cc1nn(C(=O)c2ccco2)c(C)c1CN1C(=O)c2ccccc2C1=O	0	0
NC(=O)CC[C@H](NC(=O)c1ccc(F)cc1)C(=O)OCC(=O)Nc1ccc(N2CCOCC2)cc1	25.1µM	?
Nc1c(C(=O)Nc2ccccc2Br)sc2nc(-c3cccs3)ccc12	0	20µM
CCOc1ccc(CC(=O)Nc2nnc3n2CCS3)cc1	0	0
O=C(N/N=C\C=C\c1ccc2c(c1)OCO2)C1COc2cc3ccccc3cc2O1 (stereo not given)	0	25µM
C#CCn1cc(/C=N/Nc2nc3ccccc3[nH]2)c2ccccc21	0	31.6µM
Cc1cc(N/N=C/c2c(O)ccc3ccccc23)nc(-c2ccccc2O)n1	0	15.8µM
C=CCC(CC=C)(CNC(=O)C(=O)Nc1cccc(C(F)(F)F)c1)c1ccccc1	0	0
CCOC(=O)c1oc2ccc(S(=O)(=O)n3nc(-c4ccc(C)cc4)cc3N)cc2c1C	0	?
Nc1c(C(=O)Nc2ccc(Cl)cc2F)sc2nc(-c3cccs3)ccc12	0	25.1µM
COC(=O)c1ccc2nc(C)cc(Nc3cccc(Cl)c3C)c2c1	0	0
O=[N+]([O-])c1ccc([C@@H](Nc2ccccc2)c2ccc3cccnc3c2O)cc1	0	0
CCOC(=O)c1ccccc1NC(=O)c1cc(S(=O)(=O)N2CCOCC2)ccc1F	0	?
SMILES	Cruzain inh Det	Cruzain noTriton
O=S(=O)(c1cccc(-c2nc3ccccc3s2)c1)N1CCCC1	0	0
Cc1ccc(-n2c(=O)c3oc4ccccc4c3n(CC(=O)Nc3ccc(F)c(Cl)c3)c2=O)cc1C	0	10µM
O=C(Nc1ccc(Cl)cc1)Nc1nnc(Cc2ccc([N+](=O)[O-])cc2)s1	0	7.94µM
Cc1cccc2c1N(C(=O)c1ccco1)C(C)(C)c1ssc(=S)c1-2	0	0
N[C@@H](Cc1[nH]nc2ccccc12)C(=O)O	0	0
CC(C)c1ccc(/C=C/C(=O)Nc2nncs2)cc1	0	?
O=C(/C(=C(\[O-])c1ccccc1)[n+]1ccc2ccccc2c1)c1ccc(Cl)cc1	0	25.1µM
Cc1cc(Br)ccc1NC(=O)c1ccccc1-c1ccccc1	0	0
COc1ccc(CNC(=O)c2sc3nc4n(c(=O)c3c2C)CCCCC4)cc1	0	0
O=C(CNC(=O)c1ccco1)OCN1C(=O)c2ccccc2C1=O	20µM	?
CCCOc1ccc(C(=O)Nc2ccc(-c3cc4ccccc4oc3=O)c(C)c2)cc1	0	?
COc1cccc(NC(=O)C(OC(=O)/C=C/c2ccc3c(c2)OCO3)c2ccccc2)c1 (stereo not given)	0	20µM
COc1ccc(NC(=O)c2cc3ccccn3n2)cc1	0	0
CCCCN(CC)C(=O)c1nn(C)c2c1CSc1ccccc1-2	0	0
O=S(=O)(c1ccc2c(c1)nc1n2CCC1)N1CCOCC1	0	0
O=C(CSc1nc2ccccc2s1)N1c2ccccc2Sc2ccccc21	0	15.8µM
NCCP(=O)(O)O	0	0
Cc1ccc(C(=O)NCCc2sc(C)nc2C)cc1	25.1µM	?
CN1C(=O)C2(SCC(=O)N2c2cccc(C(F)(F)F)c2)c2ccccc21 (stereo not given)	0	?
Cc1ccc2nc(SCC(=O)Nc3ccc(F)c([N+](=O)[O-])c3)[nH]c2c1	14µM	?
COc1cc(NC(=O)Cn2c(=O)oc3cc(S(=O)(=O)N4CCCCCC4)ccc32)cc(OC)c1	0	0
O=C(/C=C/c1ccc(O)cc1)c1ccc(NC2=C(N3CCCCC3)C(=O)c3ccccc3C2=O)cc1	0	13µM
COc1ccc(C(=O)Nc2cc(S(=O)(=O)c3ccc(Cl)cc3)c(O)c(C)c2C)cc1	0	0
